Unmarked numbers belong to inactive results. For some assays here: Entries with a potency or affinity are not part of this list. Calls of active or inactive are those of the source. Unless noted, how the calls were made is not given here.
Tests used:
[1] = antimalarial activity against Dd2 strain (AID 2302;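 active means growth inhibition above 50% at the single 2 µM test dose, taken to imply half-maximal potency below 2 µM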;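 further: 0% = DMSO untreated growth and 100% = chloroquine plus artemisinin killed control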); conditions: P. falciparum Dd2 in RBCs, LDH growth readout, 72 h; at 2 µM; stronger effect = higher value
[2] = human hepatoma cell viability loss – ATP luminescence, cytotoxicity control for P. falciparum antimalarial project, primary screen (AID 2303;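 active means inhibition above 50%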;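 further: 0% = DMSO wells and 100% = digitonin-killed cells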); conditions: HepG2 viability, 24-48 h, at 10 µM, stronger effect = higher value
[3] = target: L-lactate dehydrogenase (Plasmodium falciparum (isolate CDC / Honduras)) (UniProt Q27743); assay: PfLDH activity inhibition – cell lysate, 3D7 strain, counter-screen for P. falciparum growth inhibition project (AID 2304);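 further: 0% = vehicle and 100% = reference inhibitor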; conditions: P. falciparum 3D7 crude extract, LDH APAD/NBT absorbance; at 2 µM; stronger effect = higher value
[4] = inhibition of 3D7 malaria parasite growth – strain 3D7 (AID 2306);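 further: 0% = DMSO wells and 100% = chloroquine plus artemisinin control wells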; conditions: P. falciparum 3D7 erythrocytic growth, LDH absorbance, 72 h; at 2 µM; stronger effect = higher value
[5] = target: Calcium-dependent protein kinase 1 (Plasmodium falciparum (isolate 3D7)) (UniProt P62344); assay: PfCDPK1 kinase inhibitors, biochemical, TCAMS library (AID 1159585; cut-off not given, nearly all actives have IC50 up to about 0.98 µM;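 further: inhibitors leave more ATP so luminescence rises with inhibition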); conditions: recombinant PfCDPK1, Kinase-Glo ATP depletion luminescence
[6] = target: Plasmodium falciparum protein kinase 6 (PK6, PF3D7_1337100) (UniProt Q8IDW1); assay: PfPK6 kinase inhibitors, biochemical, TCAMS library (AID 1159586); conditions: recombinant PfPK6, Kinase-Glo ATP depletion luminescence
[7] = target: Protein kinase 7 (PK7), Plasmodium falciparum 3D7 (PF3D7_0213400) (UniProt Q7YTF7); assay: inhibition of Plasmodium PK7 catalytic activity – biochemical, TCAMS antimalarial set, Kinase-Glo luminescence (AID 1159587); conditions: recombinant PfPK7, Kinase-Glo ATP depletion luminescence
[8] = target: Calcium-dependent protein kinase 4 (Plasmodium falciparum (isolate 3D7)) (UniProt Q8IBS5); assay: PfCDPK4 kinase inhibitors, biochemical, TCAMS library (AID 1159588; cut-off not given, nearly all actives have IC50 up to about 0.91 µM); conditions: recombinant PfCDPK4, Kinase-Glo ATP depletion luminescence
Chain of Calcium-dependent protein kinase 4 (Plasmodium falciparum (isolate 3D7)) (Q8IBS5 whole entry, looked up): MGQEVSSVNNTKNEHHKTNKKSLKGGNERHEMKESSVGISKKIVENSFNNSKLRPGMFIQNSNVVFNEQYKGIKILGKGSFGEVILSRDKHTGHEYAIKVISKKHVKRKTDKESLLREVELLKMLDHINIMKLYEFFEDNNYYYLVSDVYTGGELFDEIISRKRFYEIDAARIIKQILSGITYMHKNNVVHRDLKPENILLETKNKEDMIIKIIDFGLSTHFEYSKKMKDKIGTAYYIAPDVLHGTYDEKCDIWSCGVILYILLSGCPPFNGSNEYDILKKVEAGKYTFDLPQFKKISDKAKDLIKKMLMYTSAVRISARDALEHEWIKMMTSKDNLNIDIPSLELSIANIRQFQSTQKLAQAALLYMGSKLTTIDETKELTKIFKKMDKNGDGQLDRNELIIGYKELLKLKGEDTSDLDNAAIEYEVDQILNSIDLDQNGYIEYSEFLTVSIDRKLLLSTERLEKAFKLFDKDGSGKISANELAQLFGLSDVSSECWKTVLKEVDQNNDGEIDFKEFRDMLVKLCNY

Chain of Plasmodium falciparum protein kinase 6 (PK6, PF3D7_1337100) (Q8IDW1 1-305): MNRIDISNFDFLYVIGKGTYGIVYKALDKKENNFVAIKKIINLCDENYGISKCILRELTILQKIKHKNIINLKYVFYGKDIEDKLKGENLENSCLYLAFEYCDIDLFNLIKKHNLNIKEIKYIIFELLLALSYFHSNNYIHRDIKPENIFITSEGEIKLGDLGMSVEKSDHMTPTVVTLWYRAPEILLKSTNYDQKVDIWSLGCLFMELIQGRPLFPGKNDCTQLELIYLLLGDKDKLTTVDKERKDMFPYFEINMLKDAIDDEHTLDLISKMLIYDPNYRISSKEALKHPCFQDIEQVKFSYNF
Chain of Protein kinase 7 (PK7), Plasmodium falciparum 3D7 (PF3D7_0213400) (Q7YTF7 1-343): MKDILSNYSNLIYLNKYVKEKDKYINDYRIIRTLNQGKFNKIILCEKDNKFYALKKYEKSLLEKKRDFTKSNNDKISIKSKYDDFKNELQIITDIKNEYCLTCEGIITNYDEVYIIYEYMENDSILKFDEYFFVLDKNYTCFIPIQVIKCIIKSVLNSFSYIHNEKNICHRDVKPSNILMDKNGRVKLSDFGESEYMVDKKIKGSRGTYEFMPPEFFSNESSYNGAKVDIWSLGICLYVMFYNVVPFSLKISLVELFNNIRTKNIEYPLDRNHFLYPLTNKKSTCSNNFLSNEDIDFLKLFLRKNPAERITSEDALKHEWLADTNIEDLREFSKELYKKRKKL
Chain of L-lactate dehydrogenase (Plasmodium falciparum (isolate CDC / Honduras)) (Q27743 whole entry, looked up): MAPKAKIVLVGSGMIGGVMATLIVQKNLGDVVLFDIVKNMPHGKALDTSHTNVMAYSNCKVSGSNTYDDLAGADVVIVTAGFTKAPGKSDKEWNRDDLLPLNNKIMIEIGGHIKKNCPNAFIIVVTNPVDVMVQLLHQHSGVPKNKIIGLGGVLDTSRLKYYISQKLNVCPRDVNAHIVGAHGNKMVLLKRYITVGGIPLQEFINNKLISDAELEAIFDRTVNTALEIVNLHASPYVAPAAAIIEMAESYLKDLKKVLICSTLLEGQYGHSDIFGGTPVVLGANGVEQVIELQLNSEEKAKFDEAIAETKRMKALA
Chain of Calcium-dependent protein kinase 1 (Plasmodium falciparum (isolate 3D7)) (P62344 whole entry, looked up): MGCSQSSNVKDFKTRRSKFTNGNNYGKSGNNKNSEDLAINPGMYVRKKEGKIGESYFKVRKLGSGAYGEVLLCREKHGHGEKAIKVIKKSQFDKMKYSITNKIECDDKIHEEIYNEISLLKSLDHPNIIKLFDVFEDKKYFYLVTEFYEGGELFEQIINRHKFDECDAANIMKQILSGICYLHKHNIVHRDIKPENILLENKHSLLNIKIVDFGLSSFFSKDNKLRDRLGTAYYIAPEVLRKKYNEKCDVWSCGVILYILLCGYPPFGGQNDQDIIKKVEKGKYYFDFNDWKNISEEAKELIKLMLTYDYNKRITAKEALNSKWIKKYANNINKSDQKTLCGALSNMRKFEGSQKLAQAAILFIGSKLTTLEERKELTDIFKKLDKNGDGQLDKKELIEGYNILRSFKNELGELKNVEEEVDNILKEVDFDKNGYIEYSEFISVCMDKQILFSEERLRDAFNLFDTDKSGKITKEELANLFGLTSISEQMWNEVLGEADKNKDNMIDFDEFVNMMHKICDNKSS

Structure (SMILES) | growth inhibition [1] | inhibition [2] | inhibition [3] [%] | growth inhibition [4] | outcome [5] | outcome [6] | outcome [7] | outcome [8]
Nc1ccc(-c2nc3c(ccc4ccccc43)[nH]2)cc1 | 51% (active) | -21% | -1 | 84% (active) | inactive | inactive | inactive | inactive
CCCCCCCCn1ccc(=N)cc1 | 84% (active) | 49% | -5 | 91% (active) | inactive | inactive | inactive | inactive
Clc1ccc2c(NCCc3ccccn3)ccnc2c1 | 72% (active) | 13% | -1 | 92% (active) | inactive | inactive | inactive | inactive
NOCCCOc1ccccc1 | -4% | 20% | -4 | 100% (active) | inactive | inactive | inactive | inactive
Cc1cc(NC(=O)c2ccc(S(=O)(=O)N(Cc3ccccc3)C(C)C)cc2)no1 | 67% (active) | -6% | -1 | 87% (active) | inactive | inactive | inactive | inactive
COc1cc(Cc2cnc(N)nc2N)ccc1OCc1ccc(-c2csnn2)cc1 | -2% | 33% | -4 | 97% (active) | inactive | inactive | inactive | inactive
COc1ccc2ncc(F)c(CCN3CC[C@@H](CNCc4cc5c(cn4)OCS5)C3)c2n1 | 29% | 3% | 0 | 98% (active) | inactive | inactive | inactive | inactive
O=C(c1cc(-c2cccs2)[nH]n1)N1CCN(S(=O)(=O)c2ccc(Br)cc2)CC1 | 95% (active) | -6% | 3 | 93% (active) | inactive | inactive | inactive | inactive
CC1CCC2(CC1)N=C(N)N=C(N)N2OCc1ccc(Br)c2ccccc12 (stereo not given) | 40% | 46% | -4 | 96% (active) | inactive | inactive | inactive | inactive
COc1cc(Nc2nccc(N3CCC(NC(=O)Nc4cccc(C(C)=O)c4)C3)n2)cc(OC)c1OC (stereo not given) | 34% | 8% | -3 | 91% (active) | inactive | inactive | inactive | inactive
O=C(Nc1cccc(C(F)(F)F)c1)c1ccc(S(=O)(=O)NCC2CCCN(CC3CCCCC3)C2)cc1 (stereo not given) | 9% | 26% | -4 | 95% (active) | inactive | inactive | inactive | inactive
O=C(Nc1cccc(CN2CCCN(Cc3ccccc3)CC2)c1)c1ccc(Cl)c(Cl)c1 | 16% | 23% | -6 | 95% (active) | inactive | inactive | inactive | inactive
NC(N)=Nc1ccc(C(=O)O)c(O)c1 | 1% | -3% | -3 | 94% (active) | inactive | inactive | inactive | inactive
CC(C)n1nc(C(=O)N2CCN(c3ccccc3)CC2)c2ccccc2c1=O | 3% | 34% | 0 | 96% (active) | inactive | inactive | inactive | inactive
CCc1nc(N)nc(N)c1-c1ccc(F)cc1 | -3% | 52% (active) | -2 | 96% (active) | inactive | inactive | inactive | inactive
COc1ccc(-c2ccc(NC(=O)c3cccc(Cl)c3)cc2)cc1CN1CCN(C)CC1 | 33% | 42% | -2 | 90% (active) | inactive | inactive | inactive | inactive
Cc1noc(C)c1-c1ccc(C(=C2CCCCCCC2)c2ccc(O)cc2)cc1 | 48% | -6% | 1 | 83% (active) | inactive | inactive | inactive | inactive
NC1CCN(Cc2ccc(-c3ccc(-c4nc5ccc(F)cc5[nH]4)cc3)cc2)C1 (stereo not given) | 99% (active) | 41% | -3 | 98% (active) | inactive | inactive | inactive | inactive
COc1cc2ccccc2cc1OCCCN1CCN(CC(c2ccc(F)cc2)N2CCN(C(C)C)CC2)CC1 (stereo not given) | 92% (active) | 72% (active) | -3 | 100% (active) | inactive | inactive | inactive | inactive
COc1ccc2nc3cc(Cl)ccc3c(NCCN(C)C)c2c1 | 100% (active) | 4% | -2 | 102% (active) | inactive | inactive | inactive | inactive

Structure (SMILES) | growth inhibition [1] | inhibition [2] | inhibition [3] [%] | growth inhibition [4] | outcome [5] | outcome [6] | outcome [7] | outcome [8]
CCCc1cc(Cc2cnc(N)nc2N)cc(CCC)c1OCCCC(=O)OCC | -5% | -8% | -2 | 94% (active) | inactive | inactive | inactive | inactive
CCNc1cc(C(=O)N[C@@H](Cc2ccc(Cl)cc2)[C@H](O)CNC2CCCCC2)cc(N2CCCCS2(=O)=O)c1 | 99% (active) | 6% | -1 | 98% (active) | inactive | inactive | inactive | inactive
COc1ccccc1C1CCN(C2CCC(NC(=O)c3cc(-c4ccc(Cl)cc4)cs3)CC2)CC1 (stereo not given) | 100% (active) | 61% (active) | -1 | 101% (active) | inactive | inactive | inactive | inactive
CC(C)CNCc1ccc(-c2cccc(CNC3CCN(Cc4ccccc4)CC3)c2)cc1 | 100% (active) | 34% | -9 | 101% (active) | inactive | inactive | inactive | inactive
CC(C)(C)OC(=O)NCc1ccc(Nc2nnc(-c3cccc(OCC(=O)NCc4cc(C(F)(F)F)cc(C(F)(F)F)c4)c3)o2)cc1 | 19% | 32% | 1 | 90% (active) | inactive | inactive | inactive | inactive
CCN(CC)CCCC(C)Nc1c(-c2ccc(OC)cc2)cnc2ccccc12 (stereo not given) | 38% | 3% | -6 | 93% (active) | inactive | inactive | inactive | inactive
COc1cc2nc(N3CCC(CNC(=O)c4ccc(-c5ccc(Cl)cc5)cc4)CC3)nc(N)c2cc1OC | 101% (active) | 99% (active) | 8 | 100% (active) | inactive | inactive | inactive | inactive
O=C(Nc1ccc(-c2cccc(-c3nc4ccccc4[nH]3)c2)cc1)Nc1ccsc1 | 90% (active) | 56% (active) | -7 | 101% (active) | inactive | inactive | inactive | inactive
Clc1ccc2c(NN=Cc3ccco3)ccnc2c1 | 96% (active) | 3% | -4 | 100% (active) | inactive | inactive | inactive | inactive
COc1ccc(Br)cc1C1[C@@H]2C(=O)N(c3ccc(Br)cc3)C(=O)[C@@H]2C2(C(=O)O)CC(OCc3ccccc3)CN12 (stereo not given in full) | 99% (active) | 16% | -2 | 104% (active) | inactive | inactive | inactive | inactive
CCc1ccccc1N1CCN(CCCC(=O)c2ccc(NC(=O)c3cc(Cl)cc(Cl)c3)cc2)CC1 | 46% | 16% | 1 | 99% (active) | inactive | inactive | inactive | inactive
O=C(/C=C/c1ccc(Cl)c(Cl)c1)NC1CCC(CN2CCC(c3cc4ccccc4[nH]3)CC2)CC1 (stereo not given) | -7% | 19% | 1 | 96% (active) | inactive | inactive | inactive | inactive
O=C(N[C@H]1CCN(Cc2ccc(OCCCN3CCCCC3)cc2)C1)c1ccc(Oc2ccccc2)cc1 | 11% | 56% (active) | 6 | 96% (active) | inactive | inactive | inactive | inactive
Clc1ccc(-c2ccc(C=NNc3nc(Nc4ccccc4)nc(Nc4ccccc4)n3)o2)cc1Cl | 75% (active) | 1% | -1 | 97% (active) | inactive | inactive | inactive | inactive
CC(C)CN1CCC(COc2ccc3ncn(-c4cc(O[C@H](C)c5ccccc5C(F)(F)F)c(C(N)=O)s4)c3c2)CC1 | 86% (active) | 46% | 7 | 97% (active) | inactive | inactive | inactive | inactive
Oc1c(Cl)cc(Nc2nccc(Nc3ccc(Oc4ccccc4)cc3)n2)cc1Cl | 26% | 8% | -5 | 99% (active) | inactive | inactive | inactive | inactive
CC(C)NC(=O)c1cccc(-c2ccc(OCCN3CCCC3c3cc4ccccc4[nH]3)cc2)c1 (stereo not given) | 34% | 25% | -2 | 100% (active) | inactive | inactive | inactive | inactive
COc1c(C2CCN(CCCCNC(=O)c3cc(-c4ccc(Cl)cc4)[nH]c3C)CC2)ccc2c1CCCC2 | 91% (active) | 53% (active) | -6 | 100% (active) | inactive | inactive | inactive | inactive
CN(C)c1ccc(-c2csc(C(=O)NCC3CCN(Cc4ccc(C(C)(C)C)cc4)C3)c2)cc1 (stereo not given) | 64% (active) | 29% | 0 | 97% (active) | inactive | inactive | inactive | inactive
CCN(CC)CCN(Cc1ccc(-c2ccc(C(F)(F)F)s2)cc1)C(=O)Cn1c(CCc2cccc(F)c2F)nc(=O)c2ccccc21 | 31% | 43% | 3 | 94% (active) | inactive | inactive | inactive | inactive

— PubChem BioAssay
